Experimental data: PubChem BioAssay (NCI)
Compounds without any hit were thinned out: in the full panel of roughly 83,000, 20% have a hit.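 Interpretation: 100, growth as untreated; towards 0, rising growth inhibition; 0, no net growth; 0 to -100, cell death. Compounds scoring below 10 were considered active.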 Activity calls are given as the source filed them.

Assays:
Experiment in all cases: NCI-60 one-dose screen, 48 h (100 = growth as untreated, 0 = no growth, -100 = all killed)
Details in all cases: 10 µM unless noted
RPMI-8226 leukemia = system: RPMI-8226 leukemia
OVCAR-8 ovarian = system: OVCAR-8 ovarian
OVCAR-5 ovarian = system: OVCAR-5 ovarian
OVCAR-4 ovarian = system: OVCAR-4 ovarian
SK-OV-3 ovarian = system: SK-OV-3 ovarian
IGROV1 ovarian = system: IGROV1 ovarian
OVCAR-3 ovarian = system: OVCAR-3 ovarian
HS 578T breast = system: HS 578T breast
NCI/ADR-RES ovarian = system: NCI/ADR-RES ovarian
T-47D breast = system: T-47D breast
BT-549 breast = system: BT-549 breast
MDA-MB-435 melanoma = system: MDA-MB-435 melanoma
SW-620 colon = system: SW-620 colon
MCF7 breast = system: MCF7 breast
HCT-116 colon = system: HCT-116 colon
HCC-2998 colon = system: HCC-2998 colon
KM12 colon = system: KM12 colon

Measured: growth

COc1ccc(/C=C/C(=O)Nc2ncnc3nc[nH]c23)cc1
inactive: RPMI-8226 leukemia 99% | OVCAR-8 ovarian 103% | OVCAR-5 ovarian 118% | OVCAR-4 ovarian 98.8% | SK-OV-3 ovarian 113% | IGROV1 ovarian 105% | OVCAR-3 ovarian 104% | HS 578T breast 101% | NCI/ADR-RES ovarian 96.6% | T-47D breast 91.2% | BT-549 breast 103% | MDA-MB-435 melanoma 91.1% | SW-620 colon 110% | MCF7 breast 78.9% | HCT-116 colon 101% | HCC-2998 colon 111% | KM12 colon 95.8%

Nc1c(C(=O)Nc2cccc3ccccc23)sc2nc3c(cc12)COCC3
inactive: RPMI-8226 leukemia 59.6% | OVCAR-8 ovarian 57.9% | OVCAR-5 ovarian 87.9% | OVCAR-4 ovarian 73.4% | SK-OV-3 ovarian 38.6% | IGROV1 ovarian 49.1% | OVCAR-3 ovarian 19.8% | HS 578T breast 35.8% | NCI/ADR-RES ovarian 26.8% | T-47D breast 57.1% | BT-549 breast 51.3% | SW-620 colon 24.9% | MCF7 breast 18.7% | HCT-116 colon 26.3% | HCC-2998 colon 85.5% | KM12 colon 40.7%
active: MDA-MB-435 melanoma -1.93%

COc1cccc(C(=O)OCCn2nc3c4c(cccc42)C(=O)c2ccccc2-3)c1O
inactive: RPMI-8226 leukemia 30% | OVCAR-8 ovarian 56.7% | OVCAR-5 ovarian 69.3% | OVCAR-4 ovarian 59.8% | SK-OV-3 ovarian 120% | IGROV1 ovarian 44.9% | HS 578T breast 20.1% | NCI/ADR-RES ovarian 22.5% | T-47D breast 40.8% | BT-549 breast 52.8% | SW-620 colon 20.9% | MCF7 breast 18.4% | HCT-116 colon 29.6% | HCC-2998 colon 80.3% | KM12 colon 29%
active: OVCAR-3 ovarian 3.88% | MDA-MB-435 melanoma 6.92%

CCc1ccc(OCc2ccccc2C(=O)Nc2ccc3nc(C)cc(N)c3c2)cc1
active: RPMI-8226 leukemia -45.4% | OVCAR-8 ovarian -60.7% | OVCAR-5 ovarian -95.4% | OVCAR-4 ovarian -84.3% | SK-OV-3 ovarian -97% | IGROV1 ovarian -71.5% | OVCAR-3 ovarian -92.4% | HS 578T breast -42% | NCI/ADR-RES ovarian -71.5% | T-47D breast -60% | BT-549 breast -91.9% | MDA-MB-435 melanoma -91.2% | SW-620 colon -64.3% | MCF7 breast -70.2% | HCT-116 colon -99.3% | HCC-2998 colon -76.8% | KM12 colon -78.9%

CCO/C=N/S(=O)(=O)c1cc2c(cc1Cl)NC=NS2(=O)=O
inactive: RPMI-8226 leukemia 104% | OVCAR-8 ovarian 100% | OVCAR-5 ovarian 112% | OVCAR-4 ovarian 117% | SK-OV-3 ovarian 104% | IGROV1 ovarian 104% | OVCAR-3 ovarian 105% | HS 578T breast 101% | NCI/ADR-RES ovarian 109% | T-47D breast 105% | BT-549 breast 101% | MDA-MB-435 melanoma 97.5% | SW-620 colon 94.9% | MCF7 breast 96.2% | HCT-116 colon 103% | HCC-2998 colon 102% | KM12 colon 107%

COc1ccc(/C=C/C(=O)C(CC2CCC2)C(=O)/C=C/c2ccc(OC)c(OC)c2)cc1OC
active: RPMI-8226 leukemia -7.68% | OVCAR-8 ovarian 3.28% | OVCAR-5 ovarian -12.9% | IGROV1 ovarian -17.1% | OVCAR-3 ovarian -33.2% | NCI/ADR-RES ovarian 3.14% | T-47D breast -5.5% | BT-549 breast -23.5% | MDA-MB-435 melanoma -11.5% | SW-620 colon -26.3% | MCF7 breast 6.93% | HCT-116 colon -75.8% | HCC-2998 colon -80.6% | KM12 colon -33.5%
inactive: OVCAR-4 ovarian 35.2% | SK-OV-3 ovarian 16.2% | HS 578T breast 25.4%

N#CCNc1ccc(C(=O)O)cc1
inactive: RPMI-8226 leukemia 102% | OVCAR-8 ovarian 102% | OVCAR-5 ovarian 120% | OVCAR-4 ovarian 117% | SK-OV-3 ovarian 105% | IGROV1 ovarian 103% | OVCAR-3 ovarian 110% | HS 578T breast 105% | NCI/ADR-RES ovarian 105% | T-47D breast 99.2% | BT-549 breast 106% | MDA-MB-435 melanoma 101% | SW-620 colon 103% | MCF7 breast 98.9% | HCT-116 colon 103% | HCC-2998 colon 104% | KM12 colon 105%

CN(C)[C@@H]1C(=O)C(C(N)=O)=C(O)[C@@]2(O)C(=O)C3=C(O)c4c(O)cc(CN5CCc6ccccc6C5)c(Cl)c4C[C@H]3C[C@@H]12
active: RPMI-8226 leukemia -46.2% | OVCAR-8 ovarian -80.9% | OVCAR-5 ovarian -87.1% | OVCAR-4 ovarian -44.5% | SK-OV-3 ovarian -93.3% | IGROV1 ovarian -73.2% | OVCAR-3 ovarian -83.3% | HS 578T breast -57.7% | NCI/ADR-RES ovarian -83.7% | T-47D breast -41.4% | BT-549 breast -83.3% | MDA-MB-435 melanoma -75.7% | SW-620 colon -72.4% | MCF7 breast -68.8% | HCT-116 colon -90.5% | HCC-2998 colon -67.1% | KM12 colon -82.9%

CCN1CCC[C@H]1c1cc(O)c2c(c1OC)C[C@H]1C[C@H]3[C@H](N)C(=O)C(C(N)=O)=C(O)[C@@]3(O)C(=O)C1=C2O
active: RPMI-8226 leukemia -18.8% | OVCAR-8 ovarian -0.399% | OVCAR-5 ovarian 4.81% | OVCAR-4 ovarian -0.794% | SK-OV-3 ovarian -1.89% | IGROV1 ovarian -5.97% | OVCAR-3 ovarian 2.36% | HS 578T breast -3.05% | NCI/ADR-RES ovarian 9.29% | T-47D breast -8.2% | BT-549 breast -3.73% | MDA-MB-435 melanoma -4.48% | SW-620 colon 1.96% | MCF7 breast 0.852% | HCT-116 colon -4.51% | HCC-2998 colon -6.34% | KM12 colon 5.97%

COc1ccc2[nH]c(=O)c(/C=C/C(=O)/C=C/c3ccc(O)c(OC)c3)cc2c1
active: RPMI-8226 leukemia -18.5% | OVCAR-8 ovarian 1.42% | IGROV1 ovarian 2.67% | OVCAR-3 ovarian -11.2% | BT-549 breast -22.8% | MDA-MB-435 melanoma -30% | SW-620 colon -24.8% | HCT-116 colon -86.7% | HCC-2998 colon -74% | KM12 colon -45%
inactive: OVCAR-5 ovarian 59.4% | OVCAR-4 ovarian 64.3% | SK-OV-3 ovarian 56.5% | HS 578T breast 25.5% | NCI/ADR-RES ovarian 47.9% | T-47D breast 26% | MCF7 breast 13%

Cc1cnc(SCc2ccc(Cl)cc2)[nH]c1=S
inactive: RPMI-8226 leukemia 101% | OVCAR-8 ovarian 101% | OVCAR-5 ovarian 97.5% | OVCAR-4 ovarian 92.3% | SK-OV-3 ovarian 108% | IGROV1 ovarian 103% | OVCAR-3 ovarian 94.1% | HS 578T breast 112% | NCI/ADR-RES ovarian 103% | T-47D breast 88% | BT-549 breast 108% | MDA-MB-435 melanoma 104% | SW-620 colon 111% | MCF7 breast 95.6% | HCT-116 colon 101% | HCC-2998 colon 108% | KM12 colon 96.3%

Cc1ccn2c3c(c(C(=O)O)c2c1)C(=O)c1ccccc1C3=O
active: MDA-MB-435 melanoma -78.2%
inactive: RPMI-8226 leukemia 90.6% | OVCAR-8 ovarian 80.1% | OVCAR-5 ovarian 121% | OVCAR-4 ovarian 69.9% | SK-OV-3 ovarian 98.3% | IGROV1 ovarian 81.3% | OVCAR-3 ovarian 45.6% | HS 578T breast 43.7% | NCI/ADR-RES ovarian 85.2% | T-47D breast 90.7% | BT-549 breast 58.9% | SW-620 colon 74.1% | MCF7 breast 61.1% | HCT-116 colon 82.3% | HCC-2998 colon 62% | KM12 colon 66.7%

COc1ccc(-c2nnc(N3CCN(C(=O)CN4CCN(c5ccc(OC)cc5)CC4)CC3)nc2-c2ccc(OC)cc2)cc1
active: RPMI-8226 leukemia -59.8% | OVCAR-8 ovarian -54.9% | OVCAR-4 ovarian -48.3% | IGROV1 ovarian -60.8% | OVCAR-3 ovarian -96.1% | NCI/ADR-RES ovarian -40.6% | T-47D breast -64.5% | BT-549 breast -81.8% | MDA-MB-435 melanoma -68.1% | SW-620 colon -92.5% | MCF7 breast -69.8% | HCT-116 colon -41.1% | KM12 colon -13.1%
inactive: OVCAR-5 ovarian 111% | SK-OV-3 ovarian 101% | HS 578T breast 21% | HCC-2998 colon 33.9%

Cc1cccc(NC(=O)c2sc3nc4c(cc3c2N)CN(Cc2ccccc2)CC4)c1C
inactive: RPMI-8226 leukemia 26.8% | OVCAR-8 ovarian 34.3% | OVCAR-5 ovarian 57.4% | OVCAR-4 ovarian 61.7% | SK-OV-3 ovarian 42.2% | IGROV1 ovarian 48.5% | HS 578T breast 30.8% | NCI/ADR-RES ovarian 20.2% | T-47D breast 53% | BT-549 breast 54% | SW-620 colon 24.3% | MCF7 breast 22.4% | HCT-116 colon 29.2% | HCC-2998 colon 55.8% | KM12 colon 25.7%
active: OVCAR-3 ovarian -21.3% | MDA-MB-435 melanoma -25.2%

S=c1ssnc1-c1cc2ccccc2o1
active: IGROV1 ovarian -54%
inactive: RPMI-8226 leukemia 21.4% | OVCAR-8 ovarian 86% | OVCAR-5 ovarian 105% | OVCAR-4 ovarian 83.2% | SK-OV-3 ovarian 85.7% | OVCAR-3 ovarian 80.4% | HS 578T breast 61.9% | NCI/ADR-RES ovarian 78% | T-47D breast 64.5% | BT-549 breast 103% | MDA-MB-435 melanoma 57% | SW-620 colon 71.5% | MCF7 breast 65.5% | HCT-116 colon 59.5% | HCC-2998 colon 98.3% | KM12 colon 81.6%

N#C/C(=C/c1ccc(O)c([N+](=O)[O-])c1)c1nc(-c2ccc([N+](=O)[O-])cc2)cs1
inactive: OVCAR-8 ovarian 48.4% | OVCAR-5 ovarian 108% | OVCAR-4 ovarian 34.1% | SK-OV-3 ovarian 38.9% | IGROV1 ovarian 55.9% | OVCAR-3 ovarian 23.5% | HS 578T breast 44.2% | NCI/ADR-RES ovarian 33.4% | T-47D breast 11.2% | BT-549 breast 36.3% | MDA-MB-435 melanoma 40.2% | SW-620 colon 54.2% | MCF7 breast 25.8% | HCT-116 colon 33.8% | HCC-2998 colon 30.4% | KM12 colon 36%
active: RPMI-8226 leukemia 9.81%

NC(=O)CN1C(=O)c2ccccc2C1=O
inactive: RPMI-8226 leukemia 105% | OVCAR-8 ovarian 103% | OVCAR-5 ovarian 102% | OVCAR-4 ovarian 110% | SK-OV-3 ovarian 106% | IGROV1 ovarian 105% | OVCAR-3 ovarian 106% | HS 578T breast 104% | NCI/ADR-RES ovarian 102% | T-47D breast 89.9% | BT-549 breast 86.6% | MDA-MB-435 melanoma 106% | SW-620 colon 103% | MCF7 breast 95.3% | HCT-116 colon 102% | HCC-2998 colon 103% | KM12 colon 103%
